GLP1R cytotox: qHTS of GLP-1 Receptor Inverse Agonists: Cytotox Screen | hit rate 0.13% among 410,000 | Potency, µM (doses to about 38.3 µM), for the others: at the top dose activity change, negative = inhibition, hits mostly inhibitors | AID 624418, 2012 | HEK293 cAMP-luciferase reporter cells, luminescence, 24 h;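 note: loss of luciferase light is scored as toxicity; % is set by controls: 0 for no effect and ±100 for the full control effect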
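Step one: seed cells (200 cells/uL, DMEM with 10% Nu serum, 1% pen-strep). Step two: 12-hour incubation at 37 deg C. Step three: pin 23 nL compound, incubate 24 hr. Step four: add luciferase reagent, read luminescence 12 min later.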
GLP-1R inv ag: qHTS of GLP-1 Receptor Inverse Agonists (Inhibition Mode); Glucagon-like peptide 1 receptor (Homo sapiens), P43220; hit rate 1.6% among 410,000; HEK293 GLP-1R CRE-luciferase, luminescence, 24 h; GLP-1R form is constitutively active; Potency, µM (highest dose often 38.3 µM), without a hit: at the highest dose activity change, negative = inhibition, actives largely listed as inhibitors; note: % is set by controls: 0 for no effect and ±100 for the full control effect; nearly all actives have a fitted effect of over 55% in size
Target sequence (P43220 whole entry, looked up): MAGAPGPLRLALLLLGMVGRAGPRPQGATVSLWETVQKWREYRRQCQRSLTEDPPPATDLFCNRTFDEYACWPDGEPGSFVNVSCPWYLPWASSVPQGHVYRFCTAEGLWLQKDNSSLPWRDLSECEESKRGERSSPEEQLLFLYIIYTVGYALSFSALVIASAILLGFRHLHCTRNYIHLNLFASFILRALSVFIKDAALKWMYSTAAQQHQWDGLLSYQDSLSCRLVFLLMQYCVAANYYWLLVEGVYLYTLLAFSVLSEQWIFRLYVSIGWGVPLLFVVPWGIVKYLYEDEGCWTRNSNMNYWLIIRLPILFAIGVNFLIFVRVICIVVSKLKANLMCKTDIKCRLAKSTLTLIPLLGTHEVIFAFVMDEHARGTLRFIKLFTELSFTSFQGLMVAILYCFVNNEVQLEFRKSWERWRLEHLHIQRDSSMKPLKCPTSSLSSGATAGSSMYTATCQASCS
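Assay principle: reduced luminescence from a cAMP-responsive reporter in HEK293 cells co-expressing a constitutively active GLP-1R. Conditions: 24 hr compound incubation, 37 deg C, 5% CO2.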
Mito fusion act: qHTS Assay for Small Molecule Inhibitors of Mitochondrial Division or Activators of Mitochondrial Fusion | S. cerevisiae fusion-defective mutant growth rescue, CellTiterGlo 48 h | Potency, µM (doses to about 46.1 µM), for inactives: top-dose growth rescue (activation), actives largely listed as activators | hit rate 0.23% among 320,000 | AID 485298, 2010; note: % of control where 0% means no effect; nearly all actives have a fitted effect of over 45% in size
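Growth-rescue viability read-out: after 48 h at the non-permissive 37C in glycerol/ethanol YPEG, yeast mitochondrial fusion mutants are measured by CellTiterGlo luminescence; compounds (23 nl pinned per well) restoring growth score as division inhibitors or fusion activators.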
GLP-1R agonist: qHTS of GLP-1 Receptor Agonists. Glucagon-like peptide 1 receptor (Homo sapiens), P43220. HEK293 GLP-1R CRE-luciferase, luminescence, 4-6 h; cells express a hypersensitive GLP-1R form. Potency, µM (top dose mostly 45.6 µM), for inactives: at the highest dose activation, most hits filed as activators. hit rate 0.007% among 380,000; note: % of control where 0% means no effect
BRCA1 expr act: qHTS Assay to Identify Small Molecule Activators of BRCA1 Expression; Potency, µM (titrated, usually from 46.1 µM), for the others: at the top dose activation, most hits filed as activators; MCF7-BRCA1-FFLuc reporter, luminescence, 48 h; response scale: scaled: vehicle 0%, 10 µM genistein 100%; AID 624202, 2012; hit rate 1.1% among 380,000; note: nearly all actives have a fitted effect of over 80% in size
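Cells: MCF7-BRCA1-FFLuc, 2000/well. Exposure: 48 h, 37 °C, 5% CO2. Read: luminescence, 15 min post-substrate. Controls: genistein 10 microM (maximal activation), DMSO (neutral).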
Numbers without * were called inactive; u = inconclusive; x = no result shown; ! = a repeat was not active; [ ] = remark or other dose. Most compounds without a hit are left out; they make up all but 2.8% or so of the library. Calls come from the whole dose curve; as a rule, active = well fitted curve in the direction sought with a large enough effect; inconclusive = small, poorly fitted or top-dose-only effect, or another doubt; inactive = no such curve, though single readings can be large; an effect the other way counts as inactive or inconclusive. Potency is the fitted concentration of half-maximal effect.

SMILES	GLP1R cytotox	GLP-1R inv ag	Mito fusion act	GLP-1R agonist	BRCA1 expr act
O=C(Oc1cccc2ccccc12)c1ccncc1	-3%	0%	-10%	-5%	-33%
Cc1ccc(C2=NNC(c3ccc(Cl)cc3)=Nc3ccccc32)o1	-26%	7.9µM*	11%	4%	-16%
Cc1cc(C)c2cc(C(=O)N3CCc4ccccc4C3)[nH]c2c1	-22%	u	5%	27%	-58%
CCCCCCCCCCCCCCCCCCOC[C@H](COP(=O)([O-])OCC[N+](C)(C)C)OC	x	x	-12%	-3%	x
O=C(c1ccccc1)c1sc(N2CCCCCC2)nc1-c1ccccc1	97%	5µM*	8%	12%	-21%
COc1cccc(C(=O)Nc2cccc(S(=O)(=O)NC3=NCCC3)c2)c1	2%	17%	-3%	1%	8%
CC(C)Oc1ccc(F)cc1-c1cc(C(=O)NC2CCCCC2)[nH]n1	1%	u	x	1%	-15%
CC(=O)c1ccc(NC(=O)CCCSc2nc(-c3ccco3)cc(C(F)(F)F)n2)cc1	3%	-10%	x	x	x
COc1cccc(/C=C2\SC(=S)N(CCCC(=O)N3CCCC3)C2=O)c1	u	5µM*	1%	-5%	-50%
Cc1ccc(C2c3[nH]c4ccccc4c3CCN2C(=O)CSc2ccccc2)cc1 (configuration not stated)	-2%	u	x	x	x
O=C(Cn1cnnn1)Nc1cccc([N+](=O)[O-])c1	-1%[7.66 µM]	12%[7.66 µM]	-15%	-1%	-8%
CC(C)(C)c1ccc(OCC(=O)N2CCN(c3ccccn3)CC2)cc1	7%	u	4%	-5%	-1%
N=c1c2c(-c3ccccc3)c(-c3ccccc3)n(Cc3ccco3)c2ncn1Cc1ccco1	u	8.9µM*	11%	-19%	-79%
COc1ccc(C(c2c(C)n(C)n(-c3ccccc3)c2=O)c2c(C)n(C)n(-c3ccccc3)c2=O)cc1	-9%	-1%	0%	2%	9%
Cc1ccccc1NC(=O)c1cc(=O)c2ccccc2o1	0%	7%	1%	1%	45%
CCC(=O)n1nc(-c2ccco2)nc1SCc1ccccc1	-2%	13%	-2%	-10%	u
COc1ccc(C2=NOC(CN3C(=O)c4ccccc4S3(=O)=O)C2)cc1 (configuration not stated)	10%	71%	7%	-4%	2.8µM*
CN(C)/C=N/c1ncc(C(=O)c2ccc(-c3ccccc3)cc2)s1	9%	4%	2%	7%	-66%
CCOc1ccc(NC(=O)C(=O)NCC2CCCN2CC)cc1 (configuration not stated)	8%	0%	0%	-1%	2%
O=C(COC(=O)C1CCN(S(=O)(=O)c2cccs2)CC1)Nc1ccc(F)cc1Cl	15%	14%	x	-14%	-4%
CCOC(=O)N1CCN(C(=O)c2ccccc2CCc2ccccc2)CC1	-7%	8.9µM*	10%	13%	-20%
COc1cccc(-n2cc(CN(C)Cc3nc(Cc4cccc(F)c4)no3)cn2)c1	-6%	10µM*	20%	0%	0%
O=C(NCC1CC1)Nc1cccc(Cl)c1	4%	-18%	7%	10%	92%
Cc1cc(N2CCN(c3ccc(C(F)(F)F)cc3[N+](=O)[O-])CC2)c2ccccc2n1	u	7.9µM*	-7%	-1%	-54%
CCC(=O)c1ccc(-c2ccccc2)cc1	1%	16%	-2%	-6%	13µM*
SMILES	GLP1R cytotox	GLP-1R inv ag	Mito fusion act	GLP-1R agonist	BRCA1 expr act
CNC(=O)c1ccc(-c2nc(-c3ccccc3)cs2)cc1	-4%	42%	-1%	16%	2.5µM*
O=C(C[C@H]1C[C@H](C(=O)N2CCOCC2)[C@@]2(CCC3CCCC3)c3[nH]c4cc(-c5ccco5)ccc4c3CCN2C1=O)NCCC1=CCCCC1	-15%	10µM*	x	-1%	-64%
O=C(Nc1ccc(Cl)c(S(=O)(=O)N2CCOCC2)c1)c1ccccc1-c1ccc(C(F)(F)F)cc1	2%	2.8µM*	u	19%	-58%
CC(C)(C)c1ccc(-n2ncc3c2CCCC3NC(=O)CN2CCCCC2=O)cc1 (configuration not stated)	-15%	u	4.5µM*	2%	0%
CC(C)[C@H](CO)N(Cc1cccc(F)c1)c1nc(Nc2cccc(Cl)c2)c2ncn(C(C)C)c2n1	18%	4µM*	-14%	2%	-41%
COc1ccc(NC(=O)c2coc(C)c2)cc1	-13%	1%	4%	9%	5.6µM*
COc1ccc(-c2nnc(SCC(=O)N3CCc4ccccc43)o2)cc1OC	7%	15%	x	x	x
O=C(c1ccccc1)N1N=C(c2cccs2)CC1c1ccccc1O (configuration not stated)	0%	8.9µM*	22%	-2%	-19%
CCCCN1C[C@H](Cc2ccccc2)[C@@H](CC(=O)NC)C1=O	4%	13%	x	4%	0%
COc1ccccc1CNS(=O)(=O)c1cc2c3c(c1)C(C)C(=O)N3CCC2 (configuration not stated)	-30%	-16%	-3%	5%	-29%
O=C(COC(=O)c1cccc(S(=O)(=O)N2CCCC2)c1)c1ccc(F)cc1	4%	9%	x	-6%	23%
CCN(c1ccccc1)C(CNS(=O)(=O)c1ccccc1)c1ccccc1 (configuration not stated)	-6%	10µM*	x	x	x
O=C(CCl)Nc1ccc(S(=O)(=O)NC2=NCCCCC2)cc1	u	u	x	-2%	-93%
Cc1cccc(NC2=C(Cl)C(=O)OC2OC(=O)c2ccco2)c1 (configuration not stated)	-12%	-5%	3%	1%	3%
Fc1cccc2sc(Nc3nc4cc5c(cc4s3)OCCO5)nc12	88%	u	11µM*	-12%	-25%
COc1cccc(-c2nc(-c3ccc(Br)o3)no2)c1	-2%	26%	-3%	4%	64%
Cc1ccc(C2CC(c3ccccc3)=NN2c2ccccc2)o1 (configuration not stated)	73%	u	2%	3%	-22%
COc1cc2c(cc1NC(=O)Cc1ccc(C)cc1)oc1ccccc12	1%	-19%	3%	-5%	7.9µM*
COc1cccc(NC(=O)NCCC2=CCCCC2)c1	-22%	u	3%	10%	5µM*
Cn1c(CNc2ccc(Cl)cc2)nnc1SCc1ccccc1	1%	-10%	-11%	2%	-43%

Bioassay records (PubChem BioAssay)
